High-throughput results as filed in PubChem BioAssay.
This is a sample that favours compounds with a hit; in the whole collection about 21% have one here.
IL1B secr inh – inhibitors of inflammasome signaling (IL-1 beta secretion). AID 743279. activity change, % at 57.5 µM. 360,000 tested, 4.7% active. THP-1 LPS/ATP IL-1B secretion, AlphaLISA, 16 h; hits give low values; in the data active = activity change below about -50%; inconclusive = mostly about -30% to -49%
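THP-1 cells pretreated 1 hr with compounds (up to 57.5 uM final), then stimulated with LPS (250 ng/mL final) plus ATP (1.25 mM final); secreted IL-1B measured by AlphaLISA after 16 hr, decreased signal indicating inhibition.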
ClpP mod – qHTS Assay for Activators of ClpP. purified B. subtilis ClpP, FRET peptide cleavage, 20 min. Potency, µM (series often up to 57.5 µM). 340,000 tested, 1.9% active; active = well fitted falling curve with a large enough effect; inconclusive = small, poorly fitted or top-dose-only effect; inactive = no such curve, though single readings can be large or run the other way; also: the source files actives as falling curves though it sought activators and does not explain the sign; nearly all actives have a fitted effect of over 65% in size
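Buffer: 100 mM Tris/HCl pH8, 100 mM KCl, 0.05% low protease BSA, 2.5% glycerol, 0.01% Tween-20. ClpP 10 microg/mL final; 20 min RT; delta FRET normalized to ADEP and DMSO controls.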
TDP1 cell CPT – DT40-hTDP1 cell growth loss with CPT; chicken DT40 Tdp1-/-;hTDP1 cells + 20 nM CPT, ATP luminescence, 48 h; 420,000 tested, 12% active; Potency, µM (doses to about 46.2 µM), usual class: inhibitors; AID 686979; also: nearly all actives have a fitted effect of over 55% in size
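Chicken DT40 Tdp1-/- cells stably complemented with human TDP1 were seeded at 400 cells/well in medium containing 20 nM camptothecin, exposed to pin-transferred compounds, and grown at 37 °C for at least 48 hr. Viability was read as ATP luminescence.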
TDP1 cell noCPT – qHTS for Inhibitors of human tyrosyl-DNA phosphodiesterase 1 (TDP1): qHTS in cells in absence of CPT. DT40 Tdp1-/- hTDP1 cells, no CPT, ATP luminescence, 48 h. 420,000 tested, 15% active. Potency, µM (series often up to 46.2 µM), most hits filed as inhibitors. AID 686978, 2013; also: nearly all actives have a fitted effect of over 55% in size
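Luminescent ATP content (CellTiter-Glo) served as the growth readout. Knockout chicken DT40 cells expressing human TDP1 were exposed to compounds without camptothecin for a minimum 48 hr at 37 °C.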
D3 antag – D3 dopamine receptor (human) antagonism. P35462. D3R cells, DiscoveRx beta-arrestin luminescence, antagonist mode; hits give low values. max response, negative = inhibition, %. 360,000 tested, 2.5% active. AID 652054; in the data active = max response below about -50%; inconclusive = no clear call, values can overlap the other calls
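Cells expressing the human receptor were seeded at 1500 cells/well, incubated overnight at 37 degrees C in 5% CO2, then exposed to library compounds with dopamine controls for 90 minutes at 37 degrees C before luminescent detection.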
DRD3 agonist – agonists of human D3 dopamine receptor; P35462; D3R DiscoveRx beta-arrestin cells, luminescence, 90 min; max activation, %; 410,000 tested, 0.58% active; in the data active = max activation above about 30%
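Agonist mode: compounds and dopamine controls were applied to plated cells for 90 min at 37 degrees C after an overnight attachment at 1500 cells/well. Luminescent read-out followed 30 - 60 minutes at room temperature with DiscoveRx detection reagent.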
Large screens that a line does not name were inactive; ! = not active in a repeat. Unless noted, calls follow the shape of the dose curve; as a rule, active = well fitted inhibition curve with a large enough effect; inconclusive = small, poorly fitted or top-dose-only effect; inactive = flat fitted curve, though single readings scatter.

O=S(=O)(c1ccccc1)N1CCN=C1SCc1ccc(Cl)cc1	TDP1 cell CPT inconclusive, TDP1 cell noCPT 18µM
O=C(CN1C(=O)CCc2cc(S(=O)(=O)N3CCOCC3)ccc21)NCc1ccccc1Cl	none (no result: IL1B secr inh, D3 antag)
Cc1cc(C)cc(N2C(=O)C=CC2=O)c1	IL1B secr inh -103, TDP1 cell CPT 0.73µM, TDP1 cell noCPT 0.82µM
O=C(CSc1nc2ccccc2c(=O)[nH]1)c1ccccc1	TDP1 cell CPT 21µM, TDP1 cell noCPT 29µM
CCOC(=O)c1[nH]c2ccccc2c1NC(=O)c1ccc(C)c(C)c1	TDP1 cell noCPT inconclusive (no result: IL1B secr inh, D3 antag)
COc1ccc(N(CC(=O)Nc2ccc(C)cc2)S(=O)(=O)c2c(C)noc2C)cc1	TDP1 cell CPT inconclusive, TDP1 cell noCPT inconclusive
CC1CCN(c2nc3ccc(C(=O)NCCCN4CCCCC4)cc3s2)CC1	TDP1 cell CPT inconclusive, TDP1 cell noCPT 23µM
O=C(CSc1nc(-c2cccs2)nc2cc(=O)[nH]n12)Nc1ccccc1Cl	TDP1 cell noCPT inconclusive (no result: IL1B secr inh, D3 antag)
CCN1CCN(c2nn3c(=O)c4ccccc4nc3c3ccccc23)CC1	IL1B secr inh -58, TDP1 cell CPT inconclusive, TDP1 cell noCPT 16µM
CC(C)N1CCN(Cc2cccc(-c3ccco3)c2)CC1CCO (configuration not stated)	none (no result: ClpP mod)
CCCCC(=O)Nc1ccc2nc(SCC(=O)N3CCCC3)sc2c1	TDP1 cell CPT inconclusive, TDP1 cell noCPT 21µM (no result: IL1B secr inh, D3 antag)
CC1(C)C[C@@H]2C[C@@](C)(CN2C(=O)c2cc(COc3cccc(C(F)(F)F)c3)on2)C1	IL1B secr inh -61, TDP1 cell CPT inconclusive, TDP1 cell noCPT 18µM
COC(=O)CSc1nc(N2CCOCC2)c2c(c1C#N)CC(C)(C)OC2	none (no result: ClpP mod)
Nc1ccc2c(c1Cl)C(=O)c1ccc(N)c(Cl)c1C2=O	TDP1 cell noCPT inconclusive
O=C(CCS(=O)(=O)c1cc(Br)cc2c1N(C(=O)C1CC1)CC2)N1CCN(c2cccc(Cl)c2)CC1	none (no result: IL1B secr inh, D3 antag)
CCOC(=O)COc1ccc2c(c1)C(=O)CC1(CCCCC1)O2	ClpP mod 28µM
N#CCCN(Cc1ccccc1)C(C(=O)NC1CCCCC1)c1cc2ccccc2o1 (configuration not stated)	TDP1 cell CPT 21µM, TDP1 cell noCPT 18µM
Cc1c(NC(=O)c2noc3c2CCc2ccccc2-3)c(=O)n(-c2ccccc2)n1C	none
FC(F)(F)c1nc2ccccc2nc1N/N=C\c1ccccc1	TDP1 cell CPT 21µM, TDP1 cell noCPT 18µM, D3 antag inconclusive
Cc1ccc(C(=O)c2cc([N+](=O)[O-])ccc2N2CCOCC2)cc1C	TDP1 cell CPT 1.46µM, TDP1 cell noCPT 0.731µM
CCOCCCNC(=O)c1ccc(-n2c(-c3ccccc3)cc3c2CCCCC3)cc1	TDP1 cell noCPT inconclusive (no result: IL1B secr inh, D3 antag)
N#Cc1ccc(-c2ccc(OCC(=O)NCCc3ccccc3)cc2)cc1	ClpP mod 32µM, TDP1 cell CPT inconclusive, TDP1 cell noCPT 12µM
COc1ccc(N(CC(=O)NCCc2ccc(C)cc2)S(=O)(=O)c2c(C)noc2C)cc1	TDP1 cell CPT 21µM, TDP1 cell noCPT inconclusive
CC(=C\c1ccco1)/C=C(\C#N)C(=O)NCCc1c[nH]c2ccccc12	IL1B secr inh inconclusive, TDP1 cell noCPT inconclusive
CCCCN(C)C(=O)c1ccc(Nc2nc(C(N)COCc3ccccc3)cs2)nc1 (configuration not stated)	IL1B secr inh inconclusive, TDP1 cell CPT 12µM, TDP1 cell noCPT 15µM
Cc1ccc(C)c(Cn2c(=O)c3c(nc4n3CCN4c3ccc(F)cc3)n(C)c2=O)c1	none (no result: IL1B secr inh, D3 antag)
COc1ccc2c(C#CCCO)c(-c3ccc(S(C)(=O)=O)cc3)sc2c1	TDP1 cell CPT inconclusive, TDP1 cell noCPT inconclusive
CNc1sc(C(=O)c2ccc(F)cc2)c(N)c1-c1nc2ccccc2s1	TDP1 cell CPT 5.2µM, TDP1 cell noCPT 7.3µM, D3 antag -76
